# Experimental data as given in paper PMC7862700, “An all-to-all approach to the identification of sequence-specific readers for epigenetic DNA modifications on cytosine”.
# What was measured:
# Test in all cases: DAPPL (digital affinity profiling via proximity ligation, sequencing); 10 mM Tris-HCl pH 7.5, 50 mM NaCl, 1 mM DTT, 4% glycerol, room temperature, 30 min; GST-TFs on glutathione beads, 16-mer random dsDNA library, 0.1% formaldehyde crosslink after washing; high values mean tight binding
# FEV = molecular target: T1, FEV (Homo sapiens, UniProt Q99581 1-238); settings: protein: recombinant; tags: N-terminal GST; dsDNA, one strand shown
# T1 sequence: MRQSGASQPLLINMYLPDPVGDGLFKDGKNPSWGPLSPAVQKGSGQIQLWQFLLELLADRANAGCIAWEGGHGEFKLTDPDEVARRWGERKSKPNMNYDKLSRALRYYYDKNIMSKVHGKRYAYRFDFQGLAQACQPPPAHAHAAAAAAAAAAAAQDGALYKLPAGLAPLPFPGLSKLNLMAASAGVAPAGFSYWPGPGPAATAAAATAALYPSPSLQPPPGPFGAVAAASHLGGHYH
# Outline: (§1)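 Yeast served to express human transcription factors as GST fusions, which were then captured on glutathione beads and labelled with DNA barcodes. Pooled with a tag-only sample, they were incubated with 200 nmole of a 16-mer random double-stranded DNA library for 30 min at room temperature in Tris/NaCl/DTT/glycerol buffer, washed, crosslinked with 0.1% formaldehyde, ligated by proximity, amplified by PCR and sequenced. Dividing each hexamer's read frequency for a factor by its frequency for the tag-only sample gives the binding signal.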
# ETV5 = ETV5 (Homo sapiens, UniProt P41161 1-510); settings: protein: recombinant; tags: N-terminal GST; dsDNA, one strand shown
# Sequence of ETV5 (P41161 whole entry): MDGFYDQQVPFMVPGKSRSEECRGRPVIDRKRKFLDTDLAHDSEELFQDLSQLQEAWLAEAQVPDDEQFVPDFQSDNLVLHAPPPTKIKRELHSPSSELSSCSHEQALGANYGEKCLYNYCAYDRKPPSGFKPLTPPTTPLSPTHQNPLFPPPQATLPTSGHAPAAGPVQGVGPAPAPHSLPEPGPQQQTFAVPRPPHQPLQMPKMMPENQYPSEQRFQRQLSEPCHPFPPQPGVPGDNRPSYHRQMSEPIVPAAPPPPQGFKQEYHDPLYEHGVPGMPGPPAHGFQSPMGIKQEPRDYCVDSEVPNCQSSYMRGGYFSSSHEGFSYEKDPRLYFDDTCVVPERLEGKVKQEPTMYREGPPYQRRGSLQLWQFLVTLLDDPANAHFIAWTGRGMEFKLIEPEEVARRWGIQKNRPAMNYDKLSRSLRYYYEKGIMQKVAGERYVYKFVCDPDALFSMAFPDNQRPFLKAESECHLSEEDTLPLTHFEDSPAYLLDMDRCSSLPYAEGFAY
# Outline: as §1
# HSF1 = HSF1 (Homo sapiens, UniProt Q00613 1-529); settings: protein: recombinant; tags: N-terminal GST; chain copies: 3; dsDNA, one strand shown
# Sequence of HSF1 (Q00613 whole entry): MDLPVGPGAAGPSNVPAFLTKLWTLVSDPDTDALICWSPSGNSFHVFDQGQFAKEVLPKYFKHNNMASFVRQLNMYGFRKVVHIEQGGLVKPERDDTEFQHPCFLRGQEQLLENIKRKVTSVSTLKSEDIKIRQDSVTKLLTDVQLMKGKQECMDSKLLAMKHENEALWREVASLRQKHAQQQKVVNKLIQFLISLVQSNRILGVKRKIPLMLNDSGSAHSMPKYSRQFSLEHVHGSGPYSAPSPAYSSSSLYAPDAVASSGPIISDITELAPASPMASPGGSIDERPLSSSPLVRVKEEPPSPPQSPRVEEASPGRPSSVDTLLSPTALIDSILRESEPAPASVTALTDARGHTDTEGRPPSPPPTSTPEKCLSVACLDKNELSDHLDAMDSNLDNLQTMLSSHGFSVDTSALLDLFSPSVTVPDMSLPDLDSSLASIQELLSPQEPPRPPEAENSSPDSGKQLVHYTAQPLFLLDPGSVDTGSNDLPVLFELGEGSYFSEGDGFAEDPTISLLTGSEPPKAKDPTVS
# Outline: as §1
# SPIC = molecular target: T2, SPIC (Homo sapiens, UniProt Q8N5J4 1-248); settings: protein: recombinant; tags: N-terminal GST; dsDNA, one strand shown
# T2 sequence: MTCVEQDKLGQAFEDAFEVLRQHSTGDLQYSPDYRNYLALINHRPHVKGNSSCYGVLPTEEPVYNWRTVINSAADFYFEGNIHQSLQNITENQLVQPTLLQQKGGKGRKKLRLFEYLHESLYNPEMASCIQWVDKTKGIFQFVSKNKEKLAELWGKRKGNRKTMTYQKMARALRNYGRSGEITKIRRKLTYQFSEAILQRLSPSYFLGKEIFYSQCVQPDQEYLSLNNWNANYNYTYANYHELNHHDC
# Outline: as §1
# ELF4 = ELF4 (Homo sapiens, UniProt Q99607 1-663); settings: protein: recombinant; tags: N-terminal GST; dsDNA, one strand shown
# Sequence of ELF4 (Q99607 whole entry): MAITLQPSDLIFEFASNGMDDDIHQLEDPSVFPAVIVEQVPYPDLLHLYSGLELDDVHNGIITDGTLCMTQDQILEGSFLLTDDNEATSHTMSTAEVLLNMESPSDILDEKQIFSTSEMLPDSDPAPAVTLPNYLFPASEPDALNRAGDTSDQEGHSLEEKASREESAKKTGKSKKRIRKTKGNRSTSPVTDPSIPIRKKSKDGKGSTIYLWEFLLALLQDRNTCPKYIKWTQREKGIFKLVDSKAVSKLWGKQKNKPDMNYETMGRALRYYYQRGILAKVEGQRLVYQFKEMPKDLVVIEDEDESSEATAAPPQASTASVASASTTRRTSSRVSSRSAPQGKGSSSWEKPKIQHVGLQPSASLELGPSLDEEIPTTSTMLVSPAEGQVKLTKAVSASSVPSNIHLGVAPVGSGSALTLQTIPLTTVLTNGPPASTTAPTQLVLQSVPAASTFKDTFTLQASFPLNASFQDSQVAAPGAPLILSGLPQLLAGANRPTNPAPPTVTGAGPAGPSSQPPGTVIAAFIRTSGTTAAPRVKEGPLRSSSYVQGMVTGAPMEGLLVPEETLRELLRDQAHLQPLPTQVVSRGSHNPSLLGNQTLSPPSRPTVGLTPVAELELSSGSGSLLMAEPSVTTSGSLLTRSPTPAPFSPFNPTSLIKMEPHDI
# Outline: as §1
# ELK4 = molecular target: T3, ELK4 (Homo sapiens, UniProt P28324-2 1-405); settings: protein: recombinant; tags: N-terminal GST; dsDNA, one strand shown
# T3 sequence: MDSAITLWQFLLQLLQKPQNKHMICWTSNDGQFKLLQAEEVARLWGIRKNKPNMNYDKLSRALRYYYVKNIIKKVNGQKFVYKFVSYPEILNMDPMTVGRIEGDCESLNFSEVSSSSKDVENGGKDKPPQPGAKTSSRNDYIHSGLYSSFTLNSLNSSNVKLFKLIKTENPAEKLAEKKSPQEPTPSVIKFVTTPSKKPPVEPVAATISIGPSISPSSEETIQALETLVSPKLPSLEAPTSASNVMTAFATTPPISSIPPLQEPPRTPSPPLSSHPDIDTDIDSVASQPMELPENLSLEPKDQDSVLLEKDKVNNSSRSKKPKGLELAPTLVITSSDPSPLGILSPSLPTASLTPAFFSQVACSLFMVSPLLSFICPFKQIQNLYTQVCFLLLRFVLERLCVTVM
# Outline: as §1
# ETV2 = molecular target: T4, ETV2 (Homo sapiens, UniProt O00321 1-342); settings: protein: recombinant; tags: N-terminal GST; dsDNA, one strand shown
# T4 sequence: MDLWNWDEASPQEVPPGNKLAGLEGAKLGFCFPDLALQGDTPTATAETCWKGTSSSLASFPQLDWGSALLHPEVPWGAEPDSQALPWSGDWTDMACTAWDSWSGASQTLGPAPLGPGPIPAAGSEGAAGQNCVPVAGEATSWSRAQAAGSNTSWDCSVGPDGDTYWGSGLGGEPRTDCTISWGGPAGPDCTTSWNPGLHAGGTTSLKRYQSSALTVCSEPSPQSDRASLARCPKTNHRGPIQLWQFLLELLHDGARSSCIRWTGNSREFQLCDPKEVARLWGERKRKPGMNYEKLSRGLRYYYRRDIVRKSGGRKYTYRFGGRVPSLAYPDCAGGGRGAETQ
# Outline: as §1
# ELF3 = molecular target: T5, ELF3 (Homo sapiens, UniProt P78545 1-371); settings: protein: recombinant; tags: N-terminal GST; dsDNA, one strand shown
# T5 sequence: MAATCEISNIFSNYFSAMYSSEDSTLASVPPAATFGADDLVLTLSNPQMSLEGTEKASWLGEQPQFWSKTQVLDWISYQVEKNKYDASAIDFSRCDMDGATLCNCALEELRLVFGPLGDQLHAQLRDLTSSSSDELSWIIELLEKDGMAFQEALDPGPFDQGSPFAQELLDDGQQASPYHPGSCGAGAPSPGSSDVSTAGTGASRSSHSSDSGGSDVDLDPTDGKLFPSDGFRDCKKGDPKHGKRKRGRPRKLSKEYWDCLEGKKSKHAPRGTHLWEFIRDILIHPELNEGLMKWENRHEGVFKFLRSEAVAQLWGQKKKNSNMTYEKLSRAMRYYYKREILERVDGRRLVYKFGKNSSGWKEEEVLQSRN
# Outline: as §1
# ETV1 = ETV1 (Homo sapiens, UniProt P50549 1-477); settings: protein: recombinant; tags: N-terminal GST; dsDNA, one strand shown
# Sequence of ETV1 (P50549 whole entry): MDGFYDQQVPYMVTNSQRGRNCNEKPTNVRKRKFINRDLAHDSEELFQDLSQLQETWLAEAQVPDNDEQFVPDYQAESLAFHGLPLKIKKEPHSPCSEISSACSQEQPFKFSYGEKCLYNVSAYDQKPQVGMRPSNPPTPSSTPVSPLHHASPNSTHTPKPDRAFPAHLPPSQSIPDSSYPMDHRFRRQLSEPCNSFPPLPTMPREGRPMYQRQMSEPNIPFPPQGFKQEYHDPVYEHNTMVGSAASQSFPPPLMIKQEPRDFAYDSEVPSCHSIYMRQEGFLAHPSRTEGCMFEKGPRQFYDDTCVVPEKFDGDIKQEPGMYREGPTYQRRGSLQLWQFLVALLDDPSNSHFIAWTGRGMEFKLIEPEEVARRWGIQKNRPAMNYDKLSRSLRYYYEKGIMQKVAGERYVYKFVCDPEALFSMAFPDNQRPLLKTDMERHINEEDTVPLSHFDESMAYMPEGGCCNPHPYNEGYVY
# Outline: as §1
# ERF = molecular target: T6, ERF (Homo sapiens, UniProt P50548 1-548); settings: protein: recombinant; tags: N-terminal GST; dsDNA, one strand shown
# T6 sequence: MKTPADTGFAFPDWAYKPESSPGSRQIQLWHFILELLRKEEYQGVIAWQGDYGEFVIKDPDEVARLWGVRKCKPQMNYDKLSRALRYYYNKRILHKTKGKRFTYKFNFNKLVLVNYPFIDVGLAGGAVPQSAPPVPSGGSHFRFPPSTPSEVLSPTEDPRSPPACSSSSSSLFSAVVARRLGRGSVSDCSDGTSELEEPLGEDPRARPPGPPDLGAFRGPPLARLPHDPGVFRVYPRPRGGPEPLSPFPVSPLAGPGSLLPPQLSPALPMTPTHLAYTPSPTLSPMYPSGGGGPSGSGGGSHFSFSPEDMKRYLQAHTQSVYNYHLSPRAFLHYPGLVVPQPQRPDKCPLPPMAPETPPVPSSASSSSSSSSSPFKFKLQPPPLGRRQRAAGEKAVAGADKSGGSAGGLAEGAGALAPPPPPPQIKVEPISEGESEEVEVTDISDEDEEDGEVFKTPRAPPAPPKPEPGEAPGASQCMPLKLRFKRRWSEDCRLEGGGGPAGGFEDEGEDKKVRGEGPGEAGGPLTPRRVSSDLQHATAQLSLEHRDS
# Outline: as §1
# ETV3L = molecular target: T7, ETV3L (Homo sapiens, UniProt Q6ZN32 1-361); settings: protein: recombinant; tags: N-terminal GST; dsDNA, one strand shown
# T7 sequence: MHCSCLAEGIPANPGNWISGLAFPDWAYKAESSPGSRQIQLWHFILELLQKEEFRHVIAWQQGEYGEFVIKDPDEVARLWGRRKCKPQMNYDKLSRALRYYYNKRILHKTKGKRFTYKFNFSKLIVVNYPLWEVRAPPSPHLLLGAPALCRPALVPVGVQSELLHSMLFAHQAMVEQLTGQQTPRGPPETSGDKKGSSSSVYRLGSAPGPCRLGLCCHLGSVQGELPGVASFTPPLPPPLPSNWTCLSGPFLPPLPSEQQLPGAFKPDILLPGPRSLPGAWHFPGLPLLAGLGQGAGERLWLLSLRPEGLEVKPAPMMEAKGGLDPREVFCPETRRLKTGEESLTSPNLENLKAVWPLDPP
# Outline: as §1
# ETS2 = molecular target: T8, ETS2 (Homo sapiens, UniProt P15036 1-469); settings: protein: recombinant; tags: N-terminal GST; dsDNA, one strand shown
# T8 sequence: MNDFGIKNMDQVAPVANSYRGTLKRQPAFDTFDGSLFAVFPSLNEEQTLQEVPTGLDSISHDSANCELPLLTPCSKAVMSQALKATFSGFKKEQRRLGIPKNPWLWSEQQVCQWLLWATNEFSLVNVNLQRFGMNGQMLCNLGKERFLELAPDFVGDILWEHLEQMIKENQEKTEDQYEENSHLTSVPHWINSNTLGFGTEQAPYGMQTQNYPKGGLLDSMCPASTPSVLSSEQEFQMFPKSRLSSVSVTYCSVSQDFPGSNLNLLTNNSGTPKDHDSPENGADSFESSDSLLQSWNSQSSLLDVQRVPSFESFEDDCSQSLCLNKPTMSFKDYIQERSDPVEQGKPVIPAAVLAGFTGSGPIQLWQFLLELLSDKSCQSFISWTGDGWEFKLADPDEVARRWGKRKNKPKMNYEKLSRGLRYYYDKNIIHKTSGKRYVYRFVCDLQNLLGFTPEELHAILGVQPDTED
# Outline: as §1
# SPDEF = molecular target: T9, SPDEF (Homo sapiens, UniProt O95238 1-335); settings: protein: recombinant; tags: N-terminal GST; dsDNA, one strand shown
# T9 sequence: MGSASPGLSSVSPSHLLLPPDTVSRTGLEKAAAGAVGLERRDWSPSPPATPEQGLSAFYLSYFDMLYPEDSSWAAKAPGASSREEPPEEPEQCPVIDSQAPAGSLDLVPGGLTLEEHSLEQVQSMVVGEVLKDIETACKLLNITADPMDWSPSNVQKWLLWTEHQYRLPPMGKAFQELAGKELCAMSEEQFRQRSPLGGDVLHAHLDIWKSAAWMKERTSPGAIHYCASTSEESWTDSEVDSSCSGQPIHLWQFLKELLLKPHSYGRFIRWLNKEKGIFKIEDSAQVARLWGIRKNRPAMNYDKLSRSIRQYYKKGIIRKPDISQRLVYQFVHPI
# Outline: as §1
# ETV7 = molecular target: T10, ETV7 (Homo sapiens, UniProt Q9Y603 1-341); settings: protein: recombinant; tags: N-terminal GST; dsDNA, one strand shown
# T10 sequence: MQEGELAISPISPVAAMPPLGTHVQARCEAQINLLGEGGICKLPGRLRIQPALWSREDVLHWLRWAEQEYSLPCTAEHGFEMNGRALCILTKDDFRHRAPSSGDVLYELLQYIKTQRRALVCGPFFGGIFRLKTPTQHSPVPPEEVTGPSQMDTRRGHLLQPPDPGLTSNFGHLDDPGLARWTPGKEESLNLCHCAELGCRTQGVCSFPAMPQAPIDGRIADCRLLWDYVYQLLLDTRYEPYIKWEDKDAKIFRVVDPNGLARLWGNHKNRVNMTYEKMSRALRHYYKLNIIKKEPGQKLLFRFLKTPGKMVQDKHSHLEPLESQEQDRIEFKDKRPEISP
# Outline: as §1
# ELF5 = molecular target: T11, ELF5 (Homo sapiens, UniProt Q9UKW6-2 1-255); settings: protein: recombinant; tags: N-terminal GST; dsDNA, one strand shown
# T11 sequence: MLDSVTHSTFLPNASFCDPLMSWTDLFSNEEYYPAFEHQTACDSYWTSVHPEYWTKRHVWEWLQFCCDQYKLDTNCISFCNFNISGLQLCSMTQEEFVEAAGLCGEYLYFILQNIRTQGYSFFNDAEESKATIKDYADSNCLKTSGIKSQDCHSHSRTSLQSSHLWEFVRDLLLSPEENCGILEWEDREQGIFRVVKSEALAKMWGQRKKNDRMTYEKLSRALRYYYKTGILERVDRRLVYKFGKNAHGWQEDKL
# Outline: as §1
# ETV3 = molecular target: T12, ETV3 (Homo sapiens, UniProt P41162-2 1-143); settings: protein: recombinant; tags: N-terminal GST; dsDNA, one strand shown
# T12 sequence: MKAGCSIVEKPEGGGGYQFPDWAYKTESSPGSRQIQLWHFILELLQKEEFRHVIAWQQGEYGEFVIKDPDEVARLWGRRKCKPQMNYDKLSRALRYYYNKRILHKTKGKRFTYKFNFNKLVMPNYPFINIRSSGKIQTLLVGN
# Outline: as §1
# ETV6 = ETV6 (Homo sapiens, UniProt P41212 1-452); settings: protein: recombinant; tags: N-terminal GST; dsDNA, one strand shown
# Sequence of ETV6 (P41212 whole entry): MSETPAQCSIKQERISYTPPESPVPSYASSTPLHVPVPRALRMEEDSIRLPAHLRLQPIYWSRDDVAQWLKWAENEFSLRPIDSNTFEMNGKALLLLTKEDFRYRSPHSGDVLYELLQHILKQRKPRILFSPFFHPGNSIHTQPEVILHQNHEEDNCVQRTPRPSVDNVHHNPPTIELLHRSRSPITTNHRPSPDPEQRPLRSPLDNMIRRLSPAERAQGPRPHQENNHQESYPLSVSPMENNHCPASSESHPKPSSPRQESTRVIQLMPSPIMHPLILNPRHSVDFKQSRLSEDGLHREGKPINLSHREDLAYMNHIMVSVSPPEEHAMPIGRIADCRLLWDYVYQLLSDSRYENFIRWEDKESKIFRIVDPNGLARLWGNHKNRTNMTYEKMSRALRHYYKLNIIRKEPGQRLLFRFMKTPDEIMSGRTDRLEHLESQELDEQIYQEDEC
# Outline: as §1
Sequence,binding signal (FEV),binding signal (ETV5),binding signal (HSF1),binding signal (SPIC),binding signal (ELF4),binding signal (ELK4),binding signal (ETV2),binding signal (ELF3),binding signal (ETV1),binding signal (ERF),binding signal (ETV3L),binding signal (ETS2),binding signal (SPDEF),binding signal (ETV7),binding signal (ELF5),binding signal (ETV3),binding signal (ETV6)
ACTGGC,"1.11 fold enrichment (6-mer frequency, TF over GST control)","1.11 fold enrichment (6-mer frequency, TF over GST control)","1.07 fold enrichment (6-mer frequency, TF over GST control)","1.28 fold enrichment (6-mer frequency, TF over GST control)","1.16 fold enrichment (6-mer frequency, TF over GST control)","1.25 fold enrichment (6-mer frequency, TF over GST control)","1.11 fold enrichment (6-mer frequency, TF over GST control)","1.1 fold enrichment (6-mer frequency, TF over GST control)","1.11 fold enrichment (6-mer frequency, TF over GST control)","1.18 fold enrichment (6-mer frequency, TF over GST control)","1.18 fold enrichment (6-mer frequency, TF over GST control)","1.11 fold enrichment (6-mer frequency, TF over GST control)","1.04 fold enrichment (6-mer frequency, TF over GST control)","1.21 fold enrichment (6-mer frequency, TF over GST control)","1.04 fold enrichment (6-mer frequency, TF over GST control)","1.07 fold enrichment (6-mer frequency, TF over GST control)","1.15 fold enrichment (6-mer frequency, TF over GST control)"
CTTGAC,"1.18 fold enrichment (6-mer frequency, TF over GST control)","1.14 fold enrichment (6-mer frequency, TF over GST control)","1.02 fold enrichment (6-mer frequency, TF over GST control)","1.14 fold enrichment (6-mer frequency, TF over GST control)","1.27 fold enrichment (6-mer frequency, TF over GST control)","1.37 fold enrichment (6-mer frequency, TF over GST control)","1.33 fold enrichment (6-mer frequency, TF over GST control)","1.33 fold enrichment (6-mer frequency, TF over GST control)","1.33 fold enrichment (6-mer frequency, TF over GST control)","1.16 fold enrichment (6-mer frequency, TF over GST control)","1.17 fold enrichment (6-mer frequency, TF over GST control)","1.12 fold enrichment (6-mer frequency, TF over GST control)","1.13 fold enrichment (6-mer frequency, TF over GST control)","1.2 fold enrichment (6-mer frequency, TF over GST control)","1.21 fold enrichment (6-mer frequency, TF over GST control)","1.22 fold enrichment (6-mer frequency, TF over GST control)","1.23 fold enrichment (6-mer frequency, TF over GST control)"
